Screens from PubChem.
RE007 growth inh: qHTS Assay for Inhibitors of the HIV-1 protein Vpr | S. pombe RE007 Vpr strain, BacTiter-Glo ATP luminescence, 24 h | Potency, µM (highest dose often 92.2 µM), for the others: at the highest dose activity change, negative = less growth, actives largely listed as inhibitors | actives 0.21% (n = 360,000); active = well fitted falling curve with a large enough effect; inconclusive = small, poorly fitted or top-dose-only effect; inactive = no such curve, though single readings can be large or run the other way; also: potency is read from the fitted curve at half-maximal effect; nearly all actives have a fitted effect of over 50% in size
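Fission yeast strain RE007, carrying one chromosomally integrated HIV-1 vpr copy, was seeded at OD 0.01 in PMG+AL medium with 23 nL pinned compound. After 24 h at 30 °C and 99% humidity, viability was read by BacTiter-Glo luminescence.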
HCMV inh: qHTS Assay for inhibitors of the human cytomegalovirus (HCMV). AID 1259415, 2018. HFF cells, HCMV-luciferase reporter, 72 h; stronger effect = lower value. activity change, negative = inhibition, % at 57.5 µM. actives 4.5% (n = 410,000); in the data active = activity change below about -60%; inconclusive = no clear call, values can overlap the other calls; inactive = above about -39%
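Human foreskin fibroblasts infected with luciferase-reporter HCMV at MOI 1 PFU/cell, compounds at two doses. Luciferase measured 72 h post infection; normalized to buffer-only basal and Salinomycin (10uM) controls.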
TbPYK inhibitor: qHTS of Trypanosoma Brucei Inhibitors; pyruvate kinase (Trypanosoma brucei), Q57TT1; TbPYK enzyme, Kinase-Glo Plus ATP luminescence, 45 min; Potency, µM (series often up to 76.8 µM), for inactives: at the top dose activity, negative = inhibition, hits mostly inhibitors; actives 0.12% (n = 410,000); also: potency is read from the fitted curve at half-maximal effect; nearly all actives have a fitted effect of over 50% in size
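Enzyme and substrate buffer are dispensed first and compound is pin-transferred. ADP at 130 uM final then starts the reaction, which runs 45 min at room temperature. Detection reagent is added for 10 min before luminescence is imaged.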
FBPA Giardia inh: qHTS Assay for Inhibitors of Fructose-1,6-bisphosphate Aldolase from Giardia Lamblia; actives 0.71% (n = 290,000); Potency, µM (doses to about 59.6 µM), inactives show top-dose activity, negative = inhibition, hits mostly inhibitors; purified Giardia FBPA; also: potency is read from the fitted curve at half-maximal effect; nearly all actives have a fitted effect of over 55% in size
Target sequence (A8B2U2 whole entry, looked up): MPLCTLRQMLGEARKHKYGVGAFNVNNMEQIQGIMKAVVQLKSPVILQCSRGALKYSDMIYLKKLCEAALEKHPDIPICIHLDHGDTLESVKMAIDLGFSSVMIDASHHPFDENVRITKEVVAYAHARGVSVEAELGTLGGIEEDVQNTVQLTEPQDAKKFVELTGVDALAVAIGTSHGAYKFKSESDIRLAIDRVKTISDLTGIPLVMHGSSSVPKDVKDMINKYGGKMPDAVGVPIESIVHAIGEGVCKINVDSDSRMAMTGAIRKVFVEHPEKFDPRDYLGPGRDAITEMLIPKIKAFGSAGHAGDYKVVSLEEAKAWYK
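Giardia FBPA (40 nM reagent) was preincubated 10 min at RT with compound (up to 57.5 uM final), then substrate plus GAPDH/TPI/NAD/arsenate coupling system with diaphorase/resazurin was added; resorufin fluorescence (525/598 nm) was read after 20 min.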
Sm TGR block: qHTS Assay for the Inhibitors of Schistosoma Mansoni Peroxiredoxins. Schistosoma mansoni thioredoxin glutathione reductase (TGR), Q962Y6. purified TGR, DTNB reduction, TNB absorbance 405 nm. Potency, µM (doses to about 114 µM), for inactives: top-dose activity change, negative = inhibition, usual class: inhibitors. actives 3% (n = 360,000); also: potency is read from the fitted curve at half-maximal effect; nearly all actives have a fitted effect of over 60% in size
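First, TGR (20 nM dispensed) and NADPH were mixed with compound. Second, a 15 min room-temperature incubation followed. Third, further NADPH and then DTNB were added to start the reaction. Finally, TNB absorbance was monitored kinetically.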
FMDV inh: High Throughput Screening for Foot and Mouth Disease Virus Antivirals. AID 1159524, 2015. actives 1.2% (n = 410,000). FMDV antiviral cell-based qHTS. Potency, µM (top dose mostly 57.9 µM), for inactives: top-dose activity change, negative = inhibition, most hits filed as inhibitors; calls by dose curve; tested in HEK293T cells; also: read-out not given here; potency is read from the fitted curve at half-maximal effect; nearly all actives have a fitted effect of over 45% in size
An asterisk follows results filed as active; ? = inconclusive; . = no result shown; [ ] = remark or other dose. This is a sample that favours compounds with a hit; in the whole collection about 7.7% have one here. Unless noted, calls follow the shape of the dose curve; as a rule, active = well fitted curve in the direction sought with a large enough effect; inconclusive = small, poorly fitted or top-dose-only effect, or another doubt; inactive = no such curve, though single readings can be large; an effect the other way counts as inactive or inconclusive. % is scaled to controls: 0 for no effect and ±100 for the full control effect.

SMILES	RE007 growth inh	HCMV inh	TbPYK inhibitor	FBPA Giardia inh	Sm TGR block	FMDV inh
COc1ccc(C(Nc2ccccn2)c2ccc3ccc(C)nc3c2O)cc1C (centres undefined)	.	-10.5	0.3%	.	0.708µM*	-24.9%
COc1cc2c(c(O)c1OC)-c1c(cc(OC)c(OC)c1OC)C[C@@H](C)[C@@H](C)C2	-0.4%	-60.2*	2.8%	-4.9%	13.1%	-25.6%
CC(C)NCC(O)c1ccc(N)c(C#N)c1 (centres undefined)	.	.	-1.5%	.	.	-7.9%[146 µM]
COC(=O)c1cc(NC(=O)c2ccc(C)cc2)c(=O)oc1C	-1.4%	?	-9.6%	5.6%	-2.7%	25.7%
Cc1ccc(-c2cc(C(=O)NCC(c3ccccc3)N(C)C)c3ccccc3n2)o1 (centres undefined)	-13.9%	?	1.8%	.	.	-8.6%
O=c1[nH]c2cc3c(cc2cc1CN(CCc1ccccc1)Cc1nnnn1C1CCCC1)OCCO3	.	.	.	?	44.7µM*	.
CN1/C(=C/C(=O)c2nc(S(C)(=O)=O)ncc2Cl)C(C)(C)c2ccccc21	11.6%	.	3.7%	5.1%	3.0%	10µM*
COC(=O)c1cc(CNC(=O)c2cccc3ccccc23)cc(NC(=O)c2ccccc2OC)c1	.	.	.	.	.	8.1%
O=C(Nc1nnc(SCc2cc(=O)n3cc(Cl)ccc3n2)s1)c1cccc(F)c1	.	-13.1	-1.4%	.	1.5%	-4.1%
COc1ccccc1Nc1ccc(NC(=O)c2cccc([N+](=O)[O-])c2C)cc1	-20.5%	-62.4*	-5.7%	-3.5%	-5.1%	?
Cc1ccc(Cl)cc1NS(=O)(=O)c1ccc(N2CCCCS2(=O)=O)cc1	.	0.0	1.9%	.	-0.4%	11.2µM*
C=C1C(=O)[C@]23C[C@H]1CC[C@H]2[C@]1(C)[C@@H](O)CC[C@@](C)(C(=O)O)[C@H]1C[C@@H]3O	11.6%	-6.0	0.4%	.	.	39.8µM*
Cc1ccc(NC(=O)CCn2cccc2)cc1Cl	-9.1%	-14.9	-10.0%	-7.2%	35.5µM*	-9.3%
Cc1cccc(Oc2nc3ccccn3c(=O)c2/C=C(\C#N)c2nc3ccccc3s2)c1C	.	-7.3	-33.8%	.	0.0%	?
CCOC(=O)NC1(NCc2ccccc2)Oc2ccccc2O1	-21.3%	-25.7	-19.3%	-14.4%	31.6µM*	-2.4%
CCc1ccc(OC)c(S(=O)(=O)Nc2ccc(Cc3ccncc3)cc2)c1	8.5%	-75.0*	3.2%	21.2%	3.8%	18.7%
O=C(COc1ccccc1)Nc1ncc2c(n1)CCCC2=O	3.6%	-61.7*	3.3%	-1.1%	-19.0%	-0.2%
CCOc1ccccc1N(CC(=O)Nc1cc(OC)ccc1OC)S(=O)(=O)c1ccccc1	2.2%	-102.2*	2.0%	-2.1%	3.4%	-15.4%
Cn1ncc([N+](=O)[O-])c1C(=O)Nc1nccs1	-6.4%	-64.4*	-2.9%	-14.7%	-1.5%	-6.1%
CC(C)CCn1c(Oc2ccccc2F)nc2c1c(=O)n(C)c(=O)n2C	.	4.0	-7.5%	.	7.7%	?
COC(=O)Nc1sc2c(c1C(=O)N1CCOCC1)CCC(C)C2 (centres undefined)	-6.3%	-15.4	-1.1%	-26.7%	44.7µM*	-7.5%
COc1ccc(CC2=CC(=O)c3ccccc3C2=O)cc1	?	-96.6*	?	?	28.2µM*	?
N#Cc1ccccc1NC(=O)COc1ccccc1C(=O)Nc1ccccc1	-10.4%	81.9	-1.5%	.	.	5.6%
OC[C@@H]1CN(Cc2ccccc2)C[C@H](n2cnc3c(NCc4ccco4)ncnc32)O1	-0.3%	-26.9	-13.7%	.	.	-14.3%
